KDM5B inh – KDM5B demethylase inhibition; Potency, µM (top dose mostly 57.7 µM), most hits filed as inhibitors; Q9UGL1; AID 1347165; KDM5B demethylase, FDH-coupled NADH fluorescence (FDH is formaldehyde dehydrogenase); 2.6% of 220,000 active; active = well fitted inhibition curve with a large enough effect; note: nearly all actives have a fitted effect of over 70% in size
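Inhibition is measured as reduced NADH fluorescence generation from FDH coupling to formaldehyde release. Truncated KDM5BΔAP at 200 nM final acts on H3K4me3 peptide (12.5 µM in substrate mix) in pH 7.5 HEPES buffer with Tween-20, 30 min, room temperature.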
Large screens that a line does not name were inactive. The entries come from a sample that favours hits as a whole.

CCNC(=O)C1CCc2ncc(-c3ccsc3)n2C1 (stereo not given)	none
CC(=O)c1ccc(NC(=O)C23CC4CC(CC(C4)C2)C3)cc1	none
COc1ccc(NC(=O)N2C[C@@H]3C[C@H](C2)c2ccc(NC(=O)Nc4cccc(C#N)c4)c(=O)n2C3)cc1	KDM5B inh 28µM
Cc1noc(C)c1CC(=O)N1CCCC2(C1)Nc1cccnc1NC2=NCc1ccccc1 (stereo not given)	KDM5B inh 28.2µM
N#Cc1cccnc1Oc1ccccc1CN1CCCCC1	none
O=c1[nH]nc2n1CCN(S(=O)(=O)c1ccc3c(c1)CCCC3)CC2	none
Cc1c(C(=O)O)oc2ccc(S(=O)(=O)Nc3ccccc3)cc12	none
C=CCC1(Nc2c(CC)cccc2CC)CCCCC1	none
O=C(c1nc(-c2cccc(C(F)(F)F)c2)c2ccccn12)N1CCCC1	KDM5B inh 25.1µM
Cc1nn(C)c(C)c1Nc1ccc(S(=O)(=O)NC(C)C)cc1[N+](=O)[O-]	none
COc1cc(-c2nnc(SCC(=O)NC(C)c3ccc4c(c3)CCCC4)o2)cc(OC)c1OC (stereo not given)	none
CN(Cc1ccccc1)Cc1cc(C[C@H]2CNCC[C@H]2CC(=O)N2CCN(c3ccccn3)CC2)no1	KDM5B inh 18µM
Cc1cc(=O)[nH]c(CCNc2nc(-c3ccncc3)nc3c2c(C)nn3C)n1	KDM5B inh 20µM
CCOC(=O)N1CCC(NC(=O)c2c(C)nn(-c3cccc(C)c3)c2-n2cccc2)CC1	none
Cc1c(-c2ccccc2)oc2c(C(=O)OCC(=O)N3CCC(C)CC3)cccc2c1=O	none
CC(C)CNC(=O)c1ccnc(-c2nnc3ccc(N4CCN(C)CC4)nn23)c1	none
CC1=C[C@@H](CNC(=O)C2CCCCC2)[C@H](C(C)C)C[C@H]1Cc1nc2ccccc2n1C	none
Fc1ccc(NC(=S)NC2CCCCCC2)cc1	none
CCOc1cccc(C(=O)Nc2ccc3oc(-c4ccc(OC)cc4)nc3c2)c1	none
Cc1ccc(S(=O)(=O)CCC(=O)OCC(=O)NC(C)C(C)C)cc1 (stereo not given)	none
O=C1Nc2ccccc2CC12CCN(Cc1ccc(F)cc1)C2 (stereo not given)	none
COC1CCC12CCN(C(=O)Cc1cccc(F)c1)CC2 (stereo not given)	none
CCOc1ccc(C2Cn3nnc(-c4nc(-c5cccnc5)no4)c3CO2)cc1 (stereo not given)	none
Cc1cccc2nc(C(=O)N3CCn4nc(Cc5ccccc5)cc4C3)cn12	none
CCc1ccc(-n2nc(-c3nc4ccccc4s3)c(N)c2C(=O)OC)cc1	none
CN(C)c1ccc(CN2C[C@@H](CN3CCCCC3)[C@@H](CO)C2)cn1	KDM5B inh 28.2µM
CC1(C)CC(C)(c2ccc(O)cc2)c2ccccc2O1 (stereo not given)	none
Cc1noc2c(-c3cccnc3N(C)C)cc(-c3ccccc3)nc12	KDM5B inh 32µM
Brc1ccc(CN2CCC(c3nc4ncccc4[nH]3)CC2)cc1	none
CC(=O)N1CCCC(c2[nH]ccc2C(=O)N2CCc3ccccc32)C1 (stereo not given)	none
Cc1nnc(-c2cc(-c3ccsc3)ccn2)n1Cc1ccccc1	none
COc1cccc(NC(=O)c2cc3c(=O)n4ccccc4nc3n2C)c1	none
CN(C)c1nc2c(c(=O)[nH]1)CCN(Cc1ccc(F)cc1Cl)CC2	none
Cc1nonc1CN1CCN(C(C(=O)O)c2c[nH]c3ccc(Cl)cc23)CC1 (stereo not given)	none
COC(=O)C1=C(C)N(c2ccccc2)C(=O)CC1C(=O)Nc1ccc(F)c(F)c1 (stereo not given)	none
COc1ccc(C(=O)N[C@@H]2CCC[C@@H]2C(=O)NCCN2CCCCC2)cn1	none
COc1ccc(C2C(C#N)=C(SCC(=O)c3ccccc3)NC3=C2C(=O)CC(C)(C)C3)cc1OC (stereo not given)	none
COc1ccc(NC(=O)N2C[C@@H]3C[C@H](C2)c2ccc(NC(=O)c4cccs4)c(=O)n2C3)cc1	none
O=C(c1ccco1)N1CCCC(c2noc(COc3ccccc3)n2)C1 (stereo not given)	none
COc1ccc(Cc2nnc(NC(=O)c3cccc(NC(=O)c4ccccc4)c3)s2)cc1	none
COCCCNc1ncccc1-c1cc(-c2ccccc2)nc2c(C)noc12	KDM5B inh 40µM
Cc1ccc(NC(=O)CN(C)C(=O)CCc2ncc(-c3ccc(C)c(C)c3)o2)cc1	none
O=C1NC2(CCCN(Cc3ccsc3)C2)Oc2ccccc21 (stereo not given)	none
COc1cccc(-c2cc3c(=O)n(CCNC(=O)c4ccc(OC)c(F)c4)ccn3n2)c1	KDM5B inh 20µM
O=C(NC1CCCCC1)C1CCCN(S(=O)(=O)c2cccc3cccnc23)C1 (stereo not given)	none
O=C(O)c1cccc(-c2cnccn2)c1	none
CCOC(=O)c1ccccc1NC(=O)Cn1ccn2nc(-c3ccc(OCC)cc3)cc2c1=O	none
CCN1C(=O)CCN(C(=O)c2cccs2)CC12CCOCC2	none
Cc1ccccc1C(=O)NC1CCN(c2nc3ncccc3o2)CC1	KDM5B inh 32µM
O=C(NC1CCCC1)c1ccc(Cl)cc1-n1cnnn1	none
CC1CCC(NC(=O)c2ccc(C(N)=O)cc2)CC1 (stereo not given)	none
CC(C)c1nc2nccc(-c3cccs3)n2n1	KDM5B inh 25µM
COCCN(CCOC)CC[C@@H]1CC[C@H](O)[C@@H](C(=O)Nc2ccccc2)O1	none
COc1ccc(Cl)cc1C(=O)NC(=S)Nc1nc(C)cc(C)n1	none
CCC(CC)NC(=O)COC(=O)c1cc(C)nc2ccccc12	none
Cc1cc(F)ccc1NC(=S)NCc1ccccc1	none
CN(C)c1cc(=O)c2ccnc(-c3ccccc3Oc3ccccc3)c2o1	KDM5B inh 35.5µM
COc1cccc(-c2ccc3ncn(-c4ccc(F)cc4F)c(=O)c3n2)c1	none
COCC(=O)N1CCN2C(=O)c3cc(-c4ccc(OC)cc4)ccc3NC(=O)[C@H]2C1	KDM5B inh 32µM
CCN(CCOc1ccc(C#N)cc1)Cc1ccccc1	none
C=C(Br)CNC1CCCCC1	none
N#Cc1ccc(NCCNC(=O)C2CC=CCC2)nc1 (stereo not given)	none
COCC(=O)Nc1nc2c(s1)C[C@@H]1[C@](C)(CO)[C@H](O)CC[C@@]1(C)[C@@H]2CC(=O)N1CCOCC1	none
CC(C)n1nnnc1SCCS(=O)(=O)c1cc(Cl)ccc1Cl	none
CN1CCC(NC(=O)C2(C)CCc3cnc(N4CCOCC4)nc32)CC1 (stereo not given)	KDM5B inh 35µM
CCN1C(=O)C2(CCN(C(C)=O)CC2)c2ccccc21	none
C=CCNc1nc(C(=O)OCC(=O)N(Cc2ccccc2)C(C)C)cs1	none
O=C(CSc1ncc(-c2cccc(Br)c2)o1)NC1CCCC1	none
CC(SC(C)c1ccc(Cl)cc1)C(N)=O (stereo not given)	none
COCC1CN(C(C)=O)CC12CCN(C(=O)c1cc3ccccc3[nH]1)CC2 (stereo not given)	none
COc1ccc(C(=O)N[C@@H]2CCC[C@@H]2C(=O)NCc2cccc(C)c2)cc1	none
O=C1CCN(C(=O)C2CCN(C(=O)c3cccnc3)CC2)CCCCCCN1	none
COCC1CN(C(C)=O)CC12CCN(C(=O)Cc1cccc(F)c1)CC2 (stereo not given)	none
CCCN(CC#N)CC(=O)NC(=O)Nc1ccccc1	none
COc1ccc(-c2cc3c(=O)n(CCNC(=O)Cc4ccc(C)cc4)ccn3n2)cc1	KDM5B inh 20µM
COc1ccc(-c2ccc3ncn(-c4ccc(F)cc4F)c(=O)c3n2)cc1OC	KDM5B inh 39.8µM
COCCNC(=O)c1ccc(OC2CCN(Cc3cccc4nonc34)CC2)c(Cl)c1	none
COc1cc(NC(=O)Cn2c(-c3ccc(F)cc3)nc(C)c(CCO)c2=O)cc(OC)c1	none
COC(=O)C1CCN(Cc2nc3c(Br)cc(Br)cc3c(=O)[nH]2)CC1	none
CCN(CC)c1ccc(NC(=O)CCc2c[nH]c3ccccc23)cc1	none
Cc1ccc(S(=O)(=O)c2nnn3c2nc(N2CCN(c4ccccc4F)CC2)c2ccccc23)cc1C	none
COc1cccc(-c2cc3c(=O)n(CCNC(=O)c4cccnc4)ccn3n2)c1	none
COc1ccc(NC(=O)N2CCC3(CC2)CC(N(C(=O)NC(C)C)C2CC2)CCO3)cc1 (stereo not given)	none
CCC(CC)NC(=O)C1CCc2ncc(-c3ccsc3)n2C1 (stereo not given)	none
